Reference: ChEMBL document CHEMBL3433997, “St. Jude Leishmania screening dataset” (2016)

Columns and labels:
Type in all cases: functional
[1] = molecular target: Solute carrier family 2, facilitated glucose transporter member 1 (Homo sapiens) (UniProt P11166); assay: ST_JUDE_LEISH: Cytotoxicity at 2uM final concentration against transgenic Leishmania Mexicana promastigotes LmGLUT1 that are glucose transport deficient and complemented with the human glucose transporter GLUT1. Activity is measured by DNA content using SYBR green in vitro
Sequence of Solute carrier family 2, facilitated glucose transporter member 1 (Homo sapiens) (P11166 whole entry): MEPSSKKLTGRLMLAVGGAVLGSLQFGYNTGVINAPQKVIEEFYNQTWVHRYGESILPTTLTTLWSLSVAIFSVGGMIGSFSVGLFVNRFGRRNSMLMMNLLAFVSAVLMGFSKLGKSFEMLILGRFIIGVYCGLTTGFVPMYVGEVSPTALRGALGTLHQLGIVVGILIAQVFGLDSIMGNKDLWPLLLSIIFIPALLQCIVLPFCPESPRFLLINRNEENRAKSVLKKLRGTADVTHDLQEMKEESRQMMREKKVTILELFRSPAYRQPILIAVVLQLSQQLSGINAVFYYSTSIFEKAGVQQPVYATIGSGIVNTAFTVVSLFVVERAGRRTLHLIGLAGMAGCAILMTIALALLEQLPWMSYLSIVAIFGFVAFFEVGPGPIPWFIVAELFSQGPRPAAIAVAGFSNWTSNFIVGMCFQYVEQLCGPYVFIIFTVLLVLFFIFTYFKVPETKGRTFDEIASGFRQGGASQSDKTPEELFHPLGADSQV

[2] = molecular target: Hexose transporter 1 (Plasmodium falciparum) (UniProt O97467); assay: ST_JUDE_LEISH: Cytotoxicity at 2uM final concentration against transgenic Leishmania Mexicana promastigotes LmPfHT that are glucose transport deficient and complemented with the Plasmodium falciparum hexose transporter. Activity is measured by DNA content using SYBR green in vitro
[3] = molecular target: Glucose transporter (Leishmania mexicana) (UniProt O61059); assay: ST_JUDE_LEISH: Cytotoxicity at 2uM final concentration against transgenic Leishmania Mexicana promastigotes LmGT2 that are glucose transport deficient and complemented with the L. Mexicana glucose transporter 2. Activity is measured by DNA content using SYBR green in vitro

Structure (SMILES)	inhibition [1] [%]	inhibition [2] [%]	inhibition [3] [%]
NC(=O)C1CCN(Cc2ccc(-c3cccc(-c4nc5cc(F)ccc5[nH]4)c3)cc2)CC1	-0.89	-0.57	-1.49
CCc1ccc(C2CCN(CCCCNC(=O)c3ccc(NC(=O)c4ccc(Cl)cc4)cc3)CC2)c(OCC(=O)OC)c1	-0.04	1.79	1.25
COc1ccc2nccc([C@@H](O)CN3CCC(NCc4ccc5c(c4)NC(=O)CS5)CC3)c2c1	1.65	4.15	-0.16
C=Cc1ccccc1C1(O)CCN(CCCCNC(=O)c2ccc(-c3ccc(C#N)cc3)cc2)CC1	1.27	1.76	-1.41
O=C1CC(C(=O)Nc2cccc(-c3cccc(-c4nc5ccccc5[nH]4)c3)c2)c2ccccc2N1 (stereo not drawn)	7.77	6.55	0.51
CC(C)(Oc1c(C2CCN(CCCCNC(=O)c3ccc(-c4ccc(C#N)cc4)cc3)CC2)ccc2c1CCCC2)C(N)=O	0.07	0.7	-1.31
Cc1cccc2nc(-c3ccc(-c4cccc(C(=O)N5CCCCC5C(C)O)c4)s3)[nH]c12 (stereo not drawn)	1.3	2.52	3.46
O=C(Nc1ccc(Cl)cc1)c1ccc(CN2CCCN(CC3CCCCC3)CC2)cc1	4.77	7.11	5.54
Cc1ccc(Nc2ccnc(Nc3ccc(F)c(Cl)c3)n2)cc1O	6.74	10.4	2.04
CCCCc1ccc(-c2ccc(-c3c(C)[nH]c(C)c(Br)c3=O)cn2)cc1	2.88	3.53	1.52
N#Cc1ccc2c(c1)CCN(CCC1CCC(NC(=O)/C=C/c3cccc4cc[nH]c34)CC1)CC2 (stereo not drawn)	8.95	9.87	3.01
